Most compounds without a hit are left out; they make up all but 7% or so of the library.
ADAM17 inh = ADAM17 inhibition, QFRET primary screen. P78536. recombinant ADAM17, EDANS/DABCYL FRET peptide cleavage. inhibition, % at 6.95 µM. 370,000 compounds, 0.83% hits;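 active = inhibition above the mean of compounds lying between control limits plus 3 SD, set per campaign, cut at about 8.5% in these data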
NR3A LBD binder = modulators (binders) of human NR3A ligand-binding domain. AID 1259313. Tm shift relative to glycine control, % at 25 µM. 340,000 compounds, 2.5% hits. NR3A LBD differential scanning fluorimetry, Tm shift; 0% = protein alone, 100% = glycine-bound protein;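 active = melting temperature shift of at least 10% of the positive control shift, at one fixed dose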
ADAM10 inh = inhibits human ADAM10. O14672. recombinant ADAM10, EDANS/DABCYL FRET peptide cleavage, 3 h. inhibition, % at 7 µM. 370,000 compounds, 0.62% hits;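 active = inhibition above a per-campaign cutoff equal to the mean of compounds falling between control-based bounds plus 3 SD, cut at about 20% in these data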
AHR act = human AHR activation | AHR-responsive luciferase reporter cells, luminescence | activation, % at 5 µM | 320,000 compounds, 2.5% hits; in the data active = activation above about 47%
proKLK7 act = activates the human kallikrein-7 zymogen; activation, % at 7 µM; 370,000 compounds, 0.9% hits; purified proKLK7, EDANS-DABCYL substrate fluorescence; 100% is mature enzyme control, 0% vehicle; AID 652039;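 active = activation above the mean of all tested compounds plus 3 SD, computed per campaign excluding outliers beyond control limits, cut at about 13% in these data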
Target sequence (P49862 whole entry, looked up): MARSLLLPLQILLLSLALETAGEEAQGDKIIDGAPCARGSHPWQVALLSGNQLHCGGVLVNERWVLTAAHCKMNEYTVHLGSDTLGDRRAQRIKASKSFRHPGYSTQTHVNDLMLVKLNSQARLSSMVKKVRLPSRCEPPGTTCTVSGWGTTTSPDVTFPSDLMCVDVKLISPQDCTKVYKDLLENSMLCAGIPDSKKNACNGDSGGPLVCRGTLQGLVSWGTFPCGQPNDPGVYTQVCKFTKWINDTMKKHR
rCAG binder = molecules binding r(CAG) RNA repeats. 370,000 compounds, 1.3% hits. AID 651821. r(CAG) RNA repeat, TO-PRO-1 dye displacement fluorescence. inhibition, % at 3 µM;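 active = inhibition above the plate cutoff, the mean of all test compounds on that plate plus 3 SD, cut at about 35% in these data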;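 note: higher means more dye released from RNA so lower well fluorescence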
Hits are given with their value; – = inactive; · = not tested or not shown.

SMILES	ADAM17 inh	NR3A LBD binder	ADAM10 inh	AHR act	proKLK7 act	rCAG binder
C/C=C/c1ccc(OCC(=O)OCc2csc(Nc3ccc(C)cc3)n2)c(OC)c1	–	–	–	–	–	–
Oc1oc(-c2cccc3ccccc23)nc1/C=N/c1nccs1	–	11	–	–	–	–
Cc1nn(-c2ccccc2)c(Cl)c1C(=O)OC(C)C(=O)Nc1ccc2c(c1)OCO2 (stereo not drawn)	–	–	–	66	–	–
N#CC1CCN(c2nc(-c3ccc(Br)cc3)cs2)CC1	–	·	–	·	·	·
CCOC(=O)C1Nc2ccc(C(F)(F)F)cc2C2c3ccccc3CC12 (stereo not drawn)	–	–	–	–	21	–
CCn1nc(C)c(/C=N/NC(=O)c2c[nH]c3ccccc23)c1C	–	–	–	98.8	–	–
Cc1cc2nc(C3CCCCC3)c(CC(C)(C)C)n2c(C)c1Br	–	·	–	·	–	–
CC(C)(C)c1ccc(/C=N/NC(=S)Nc2cccnc2)cc1	·	·	·	–	·	·
O=C(Nc1cc2c(cc1C(=O)O)OCCCO2)c1ccc(C(F)(F)F)cc1	–	–	–	73	–	–
O=C(NCCc1ccccc1Cl)[C@@H]1CCCN1C(=O)[C@@H](NC(=O)N1CCOCC1)c1ccccc1	–	·	–	·	–	–
Oc1ccccc1-c1nnc(-c2ccc(C(F)(F)F)cc2)o1	–	–	–	52.0	–	–
Cc1ccc(C(=O)Oc2ccc([N+](=O)[O-])cc2)cc1S(=O)(=O)N1CCCCCC1	–	13	–	–	–	–
CC1CN(c2ccc(C(F)(F)F)cc2[N+](=O)[O-])CCN1S(C)(=O)=O (stereo not drawn)	–	14.4	–	–	–	–
Cc1ccc(C(C)(C)C)c(OCCCn2ccnc2)c1	–	–	–	47.7	–	–
CCOc1ccc(-c2cc(C(C)=O)c3n(c2=O)CCC3)cc1	–	·	–	·	–	–
C#CCN(C[C@@H]1[C@@H](OC(=O)Nc2cccs2)[C@@H](OC(=O)Nc2cccs2)C[C@H](C(=O)OC)[C@@H]1C(=O)OC)S(=O)(=O)c1ccc(C)cc1	–	·	–	·	–	–
COc1ccccc1/C=C/C(=O)NCCc1ccccn1	–	–	–	63.3	–	–
CC(=O)CCN1CCSCCS1(=O)=O	–	·	–	·	–	–
Cc1ccc(Cn2cc(CN3[C@@H](Cc4ccccc4)COc4cc(Br)ccc4S3(=O)=O)nn2)cc1	–	·	–	·	–	–
COc1cccc(-c2nn(C)c3sc(C(=O)N4CCOCC4)cc23)c1	–	–	–	58	–	–
COc1cccc(-c2nn(C)c3sc(C(=O)NCc4ccc5c(c4)OCO5)cc23)c1	–	–	–	50	–	–
Cc1c(CCOC(=O)C23CC4CC(CC(C4)C2)C3)sc[n+]1Cc1ccccc1	–	–	–	69	–	–
CNc1cccc(-c2ccc(N3CCN(C)CC3)nc2)n1	–	·	–	·	–	–
Cc1cc(C(=O)c2ccc(Cl)cc2)c(NC(=O)CCl)s1	–	11.6	–	–	–	–
CCOC(=O)c1sc(-c2ccc(Cl)cc2Cl)nc1O	–	–	–	–	–	–
SMILES	ADAM17 inh	NR3A LBD binder	ADAM10 inh	AHR act	proKLK7 act	rCAG binder
Nc1nc(Cl)nc2c1ncn2[C@@H]1O[C@H](CO)[C@@H](O)[C@@H]1F	–	·	–	·	–	–
O=C(Nc1ccc(Cl)cc1)c1nc[nH]c1C(=O)NCc1ccccc1	–	24	–	–	–	–
Cc1ccc2nc(-c3ccc(CN4CCC5(CC4)CNc4ccccc45)cc3)c(-c3ccccc3)nc2c1	–	·	–	·	–	–
Cc1nnc(C)n1/N=C/c1ccc(-c2ccccc2Cl)o1	–	–	–	–	–	–
COc1ccc(/C=c2\s/c(=C/C(=O)c3ccc(C)cc3)[nH]c2=O)cc1OC	–	–	–	–	–	–
O=Nc1c2nc3ccccc3n(O)c-2c2ccccc12	–	·	–	101	–	–
Cc1ccc(-n2c(Cc3cccs3)nnc2SCc2ccc(C#N)cc2)cc1	–	·	–	·	–	–
O=C(CSc1nnc(CCCN2C(=O)c3cccc4cccc(c34)C2=O)n1-c1ccccc1)NCCCO	–	13	–	–	–	–
COc1ccc(-c2cc(-c3nnc(SCC(=O)NC4CCCCC4)n3N)[nH]n2)cc1	–	·	–	·	–	–

Compound activity: PubChem, several laboratories
